# Assay outcomes from PubChem.
# The full list was thinned out, with hits kept by preference.
# GIRK2 act: Activators of human GIRK2-containing channels; 34,000 tested, under 10 active; P48051; AID 1259324; HEK293 GIRK2/NPY4 cells, thallium flux fluorescence; activation (% efficacy), % for hits at 37.5 µM;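 active = primary screen hit, no activity in plain HEK293 cells, and in GIRK2-only cells above 5% efficacy rising with concentration; inactive = the rest, including fluorescent compounds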;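 also: efficacy is normalized control-subtracted fluorescence 15 s after thallium addition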
# GluA2 TARP mod: modulators of AMPA receptor GluA2-stargazin complexes; O88602+P19491; HEK293 GluA2+stargazin, membrane potential dye (FDSS), glutamate EC50; hits were called plate by plate, in both directions; calls only at 30 µM; 3.5% of 40,000 active;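 active = any of four per-well response measures lying three or more SD from its plate-wide compound average, in either direction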
# Target sequence (O88602 whole entry, looked up): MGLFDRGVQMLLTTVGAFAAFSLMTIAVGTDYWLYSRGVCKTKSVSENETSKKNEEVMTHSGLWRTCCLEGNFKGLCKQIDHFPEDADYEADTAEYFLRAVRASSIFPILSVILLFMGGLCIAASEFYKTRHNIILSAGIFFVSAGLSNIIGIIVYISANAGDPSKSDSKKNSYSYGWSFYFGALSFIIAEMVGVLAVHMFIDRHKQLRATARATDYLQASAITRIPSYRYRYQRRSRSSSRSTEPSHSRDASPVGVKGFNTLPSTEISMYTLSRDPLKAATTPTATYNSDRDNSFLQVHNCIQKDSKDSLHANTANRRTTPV
# Target sequence (P19491 whole entry, looked up): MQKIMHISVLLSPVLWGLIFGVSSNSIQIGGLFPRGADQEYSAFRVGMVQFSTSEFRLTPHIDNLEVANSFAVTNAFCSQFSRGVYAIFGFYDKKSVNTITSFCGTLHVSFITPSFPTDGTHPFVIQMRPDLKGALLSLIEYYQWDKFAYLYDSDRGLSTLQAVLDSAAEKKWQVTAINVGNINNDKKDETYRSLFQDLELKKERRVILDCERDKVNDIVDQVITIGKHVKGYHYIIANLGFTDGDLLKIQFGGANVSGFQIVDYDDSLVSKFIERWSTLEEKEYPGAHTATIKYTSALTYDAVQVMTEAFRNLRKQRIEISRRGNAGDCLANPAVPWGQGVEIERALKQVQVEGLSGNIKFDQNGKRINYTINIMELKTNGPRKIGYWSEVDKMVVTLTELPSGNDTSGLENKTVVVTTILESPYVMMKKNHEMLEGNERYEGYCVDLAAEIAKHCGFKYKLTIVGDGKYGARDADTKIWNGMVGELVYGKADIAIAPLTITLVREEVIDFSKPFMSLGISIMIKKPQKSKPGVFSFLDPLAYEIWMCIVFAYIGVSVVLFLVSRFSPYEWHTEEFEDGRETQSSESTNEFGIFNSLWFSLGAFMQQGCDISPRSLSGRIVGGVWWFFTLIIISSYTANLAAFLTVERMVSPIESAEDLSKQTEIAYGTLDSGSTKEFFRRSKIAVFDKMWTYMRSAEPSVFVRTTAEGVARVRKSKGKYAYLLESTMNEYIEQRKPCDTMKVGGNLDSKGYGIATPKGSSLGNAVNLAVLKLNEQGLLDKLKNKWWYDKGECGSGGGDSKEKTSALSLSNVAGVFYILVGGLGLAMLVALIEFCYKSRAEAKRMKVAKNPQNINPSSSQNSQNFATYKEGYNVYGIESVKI
# * hit, by the source's call; i = inactive; . = no result shown; + = active, no number.
SMILES,GIRK2 act,GluA2 TARP mod
COc1cc2ccccc2cc1C(=O)Nc1nnc(-c2cc(C)n(C)n2)o1,i,i
Cc1c(Cl)cccc1S(=O)(=O)NCC1CCN(c2ccccn2)CC1,i,i
CC(C)S(=O)(=O)c1ccc(CC(=O)Nc2cc(-c3cccs3)nn2CCO)cc1,i,i
CC(C)CCN1C(=O)C(C)(C)COc2ccc(NC(=O)c3cc(=O)c4ccccc4o3)cc21,i,+
CC1Cc2c(NC(=O)C3c4ccccc4Oc4ccccc43)nn(C)c2NC1=O (configuration not stated),i,i
COC(=O)c1sccc1S(=O)(=O)N(CC(=O)Nc1ccc(C)c(F)c1)c1ccccc1,i,i
Cc1nccn1-c1ccc(N2CCCC(C(=O)NCc3ccc4c(c3)OCO4)C2)nn1 (configuration not stated),i,i
COc1cc(OC)cc(C(=O)Nc2nnc(-c3ccc(Br)s3)o2)c1,i,+
CC(C)c1ccc(OCC(=O)N2CCN(c3ncnc4c3nnn4C)CC2)cc1,i,i
CSc1ccccc1CN1CCC(CNC(=O)C(=O)Nc2ccccc2Cl)CC1,i,+
Cc1ccc(S(=O)(=O)Nc2ccc3c(c2)N(S(=O)(=O)c2ccc(C)cc2)CCC3)cc1,i,i
CCc1ccc(S(=O)(=O)NCC2COC3(CCCCC3)O2)s1 (configuration not stated),i,i
Cc1c(C)n2c3c(=O)n(CC(=O)OCc4ccccc4)c(=O)n(C)c3nc2n1C(C)C,i,i
Cc1cncn(CC(=O)N2CCN(S(C)(=O)=O)CC2)c1=O,i,i
CC(=O)N1CC(C(=O)Nc2ncccc2C)C1,i,i
CCOC(=O)C1=C(C)NC2=C(C(=O)CCC2)C1c1ccc(C(C)C)cc1 (configuration not stated),.,i
CCOC(=O)N(C)Cc1nc2ccccc2n1Cc1c(F)cccc1Cl,.,+
CN(C)CCCNc1nc2ccc([N+](=O)[O-])cc2s1,i,+
CCOc1ccc2ccccc2c1C(=O)NCC(c1ccc(F)cc1)N1CCOCC1 (configuration not stated),.,+
Cc1cc(C)c2sc(N(CCCN(C)C)C(=O)c3ccn(C)n3)nc2c1,i,+
COc1ccc(Nc2cc(C)nc(-n3cc([N+](=O)[O-])cn3)n2)cc1Cl,i,+
O=C(NCCC(O)c1ccco1)NCc1cccc2ccccc12 (configuration not stated),i,i
CCCCS(=O)(=O)NCCNc1cc(-n2cccn2)ncn1,i,+
O=C(C1CC1)N1CCc2ccc(NS(=O)(=O)c3ccc4c(c3)CCCC4)cc21,i,+
Cc1ccc(-c2ccc(OCCNS(=O)(=O)c3cc(F)ccc3F)nn2)cc1,i,i
SMILES,GIRK2 act,GluA2 TARP mod
COc1ccc(S(=O)(=O)N2CCCCC2CC(=O)NC2CCCCC2)cc1 (configuration not stated),.,i
COc1ccc(C(=O)C2C(=O)N(c3ccccc3)N=C2C)c(OC)c1 (configuration not stated),i,+
Cc1ccc(C(CNC(=O)c2cccs2)N2CCOCC2)cc1 (configuration not stated),i,i
N=c1c(C(=O)NC2CCCC2)cc2c(=O)n3ccccc3nc2n1C1CCCC1,i,+
O=C(Cn1cccn1)N1CCn2c1nc1ccccc12,.,i
C/C(Cl)=C\Cn1c(NCc2ccco2)nc2c1c(=O)n(C)c(=O)n2C,.,i
Cc1cc(C)cc(OCCNC(=O)c2cccs2)c1,i,i
COc1ccc2nc(-c3ccc(Cl)c(NC(=O)c4ccccc4C(F)(F)F)c3)cn2n1,i,.
O=C1CC(c2nc3ccccc3n2Cc2ccc(F)cc2)CN1Cc1ccc(F)cc1 (configuration not stated),.,i
O=C(Nc1c2c(nn1-c1ccccc1)CS(=O)(=O)C2)C(=O)N1CCCC1,i,+
Cc1ccc(S(=O)(=O)c2nc(NCCCN3CCCC3=O)sc2Cl)cc1,i,i
CC(C)N1CCc2c(sc(NC(=O)c3ccco3)c2-c2nc3ccccc3s2)C1,.,+
CCC(CC)C(=O)NCCNc1ccc(Nc2cccc(C)n2)nn1,i,+
O=C(CSc1nccn(-c2ccc(Cl)cc2)c1=O)Nc1ccc(F)cc1F,.,+
COc1ccc(Cl)cc1NC(=O)Cn1cnc2c(sc3nc(C)cc(C)c32)c1=O,.,i
COc1ccc(S(=O)(=O)NCC(c2ccc3c(c2)OCO3)N2CCOCC2)cc1F (configuration not stated),.,i
COC(=O)c1ccc2[nH]c(C)cc(=O)c2c1,i,i
Cc1c(Cl)ccc2sc(N(CCN3CCOCC3)C(=O)CCc3ccccc3)nc12,i,i
COc1cc(S(=O)(=O)Nc2cc(Cl)ccc2O)c(OC)cc1Cl,i,+
COc1ccc(OC)c(/C=C2\Oc3cc(O)ccc3C2=O)c1,.,i
CCOc1ccc(/C=C/C(=O)Nc2ccc(C)cc2Br)cc1OC,.,i
NC(=O)c1ccccc1NC(=O)c1ccc(=O)n(Cc2ccccc2F)c1,i,i
O=c1ccc(-c2ccco2)nn1CCCNS(=O)(=O)c1ccc2c(c1)CCCC2,i,+
COc1ccc2nc(N(CCN3CCOCC3)C(=O)c3ccc(Br)s3)sc2c1,.,+
CCN1C(=O)N(c2cc(C)ccc2C)C2CS(=O)(=O)CC21 (configuration not stated),i,i
SMILES,GIRK2 act,GluA2 TARP mod
O=C(Nc1ccc2nccnc2c1)c1ccc2c(c1)OCCO2,i,+
Cc1cccc(C)c1OCC(O)CN1CCCCC1C (configuration not stated),i,i
Cc1c(NS(=O)(=O)c2cccc(S(C)(=O)=O)c2)c(=O)n(-c2ccccc2)n1C,i,.
CCOC(=O)C1C(=O)CC(C)(O)C(C(=O)OCC)C1c1cccs1 (configuration not stated),i,i
COc1ccc(C(=O)Nc2nnc(-c3ccc(OC)c(OC)c3)o2)cc1OC,i,+
COc1ccc(-c2ccc(N3CCN(C(=O)c4cc(OC)cc(OC)c4)CC3)nn2)cc1,i,i
Cn1c(=O)[nH]c(=O)c2c1nc(N1CCN(CC(N)=O)CC1)n2Cc1cccc2ccccc12,.,i
COc1ccc(C2(CNS(C)(=O)=O)CCCC2)cc1,i,i
COCCNC(=O)Cn1nc2c(c1NC(=O)C1CC(=O)N(c3ccccc3)C1)CSC2 (configuration not stated),i,i
COC(=O)c1ccccc1N=Nc1c(N)[nH]n(-c2ccccc2)c1=O,.,+
Cc1cc2nc(N(CCN3CCOCC3)C(=O)CCc3ccccc3)sc2cc1C,i,i
CC(C)n1c(=O)c2nscc2n(CC(=O)Nc2ccc(Br)cc2)c1=O,i,+
CCN(C(=O)C1CCN(c2ccc(-c3ccccc3OC)nn2)CC1)C1CCCCC1,i,+
CCCCOc1ccc(C(=O)NCc2nc(C)no2)cc1,i,.
COc1ccc(N=Cc2c(NCCO)nc3c(C)cccn3c2=O)cc1,i,+
COc1cc(C(C)=O)ccc1OCC(=O)N1CCN(c2ccc3nncn3n2)CC1,i,+
Cc1ccc(NC(=O)C(=O)NCC(C)(O)c2ccccc2)cc1N1CCCC1=O (configuration not stated),i,.
COc1cc(N2CCN(C(=O)c3cnccn3)CC2)nc(C)n1,i,i
O=C(c1cccc(S(=O)(=O)N2CCOCC2)c1)N1CCCc2ccccc21,.,i
O=C(NCc1ccsc1)c1ccc(F)cc1,i,i
